Source: PubChem BioAssay (several laboratories)
GLD-1 RNA inh: GLD-1-TGE RNA interaction inhibition (C. elegans); Q17339; purified GLD-1 + fluorescein TGE RNA, fluorescence polarization; inhibition, % at 5.96 µM; 0.44% of 320,000 active; AID 2280;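 active means percent inhibition above a per-plate cutoff, the plate mean of test compounds plus 3 SD, cut at about 30% in these data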;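 further: 0% = DMSO wells with GLD-1 and probe and 100% = wells lacking GLD-1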
Target sequence (Q17339 whole entry, looked up): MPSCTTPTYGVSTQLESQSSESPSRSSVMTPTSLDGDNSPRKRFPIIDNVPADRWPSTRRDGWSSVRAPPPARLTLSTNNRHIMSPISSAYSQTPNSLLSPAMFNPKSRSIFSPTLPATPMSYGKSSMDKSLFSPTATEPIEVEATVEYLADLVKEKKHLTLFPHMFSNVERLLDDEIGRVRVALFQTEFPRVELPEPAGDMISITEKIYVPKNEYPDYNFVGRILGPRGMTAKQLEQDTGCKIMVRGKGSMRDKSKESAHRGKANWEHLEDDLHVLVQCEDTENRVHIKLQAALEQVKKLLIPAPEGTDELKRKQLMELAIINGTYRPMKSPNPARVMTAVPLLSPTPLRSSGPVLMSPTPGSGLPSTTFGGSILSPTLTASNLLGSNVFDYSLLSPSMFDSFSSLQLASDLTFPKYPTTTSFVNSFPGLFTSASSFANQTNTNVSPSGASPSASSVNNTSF
eLon inh: inhibits E. coli Lon protease | P0A9M0 | purified E. coli Lon protease, fluorescence polarization | inhibition, % at 7.94 µM | 0.42% of 360,000 active | AID 602123; in the data active means inhibition above about 13%, passing the limit was not always enough;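 further: 0% = enzyme with probe and DMSO and 100% = no enzyme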
Bcl-xL primary: Bcl-xL (human) inhibition; Q07817; GST-Bcl-xL / FITC-Bim BH3 peptide fluorescence polarization; inhibition, % at 10.9 µM; 0.7% of 320,000 active; AID 2129;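 active means inhibition above the mean of all tested compounds plus 3 SD, cutoff set per campaign, cut at about 30% in these data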;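 further: 0% = DMSO wells and 100% = unlabeled Bim-BH3 peptide competitor; inhibitors lower millipolarization by displacing the labeled peptide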
Target sequence (Q07817 whole entry, looked up): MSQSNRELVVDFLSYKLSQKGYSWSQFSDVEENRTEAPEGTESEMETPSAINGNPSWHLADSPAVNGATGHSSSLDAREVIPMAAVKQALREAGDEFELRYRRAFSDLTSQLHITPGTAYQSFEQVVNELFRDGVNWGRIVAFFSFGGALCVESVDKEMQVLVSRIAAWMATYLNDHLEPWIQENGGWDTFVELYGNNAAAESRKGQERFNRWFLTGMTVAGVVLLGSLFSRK
EBV gp42 block: blocks Epstein-Barr virus glycoprotein 42 binding. Fluorescence polarization binding assay, mP read-out. 0.42% of 220,000 active. Q1HVG2. AID 1085. inhibition, % (tested at 21.74 µM); in the data active means inhibition above about 50%
MEX-5 binding: C. elegans MEX-5 TCR-2 RNA binding activity. Q9XUB2. MEX-5/FITC-TCR2 RNA binding, fluorescence polarization; stronger effect = lower value. activity score (negative = inhibition of binding), % at 10 µM. 0.38% of 300,000 active;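 active means inhibition past about -25% in most replicates, and total fluorescence under double the plate's negative control median, limit read from the data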;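 further: 0% = DMSO and -100% = 5 µM competing unlabeled TCR2 RNA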
MCL1-BIM inh: inhibitors of human MCL1 binding to BIM-BH3 peptide | Q07820 | 0.68% of 320,000 active | inhibition, % at 10.9 µM | GST-MCL1 / FITC-Bim-BH3 fluorescence polarization;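 active means inhibition above the mean inhibition of all tested compounds plus 3 SD, set per campaign, cut at about 40% in these data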;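 further: 0% = DMSO wells and 100% = unlabeled Bim-BH3 peptide control; higher means more loss of mP so more displacement of Bim peptide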
eLon confirm: E. coli Lon inhibition confirmation. shares compounds with eLon inh. purified E. coli Lon, fluorescence polarization. inhibition, % at 7.94 µM. 31% of 1,400 active; in the data active means inhibition above about 16%;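 further: 0% = enzyme with probe and DMSO and 100% = no enzyme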
Starred values were filed as active, the others as inactive; / = no result given. Rows were chosen to be rich in hits. Some 1.5% of all compounds tested hit in one or more screens of this group.

SMILES | GLD-1 RNA inh | eLon inh | Bcl-xL primary | EBV gp42 block | MEX-5 binding | MCL1-BIM inh | eLon confirm
Cc1cccc(NC(=O)NCc2ccc3c(c2)cc(C)n3C)c1 | 16.2 | 30.0* | 7.8 | -11.6 | -0.3 | 7.4 | 13.3
O=C(NCCCN1CCCC1=O)c1ccc2c(=O)n(Cc3ccco3)c(=S)[nH]c2c1 | -5.7 | 17.5* | 12.8 | -2.8 | -1.2 | 5.7 | 7.6
O=C(COc1ccc(F)cc1Cl)Nc1ccc(N2CCOCC2)cc1N1CCOCC1 | 0.5 | 15.8* | -0.9 | / | -0.5 | -3.0 | 0.4
CN(C)Cc1csc(NC(=O)Nc2ccccc2-c2ccccc2)n1 | / | -15.4 | / | / | / | / | /
Cc1cc(NC(=O)COC(=O)c2cc(S(=O)(=O)N3CCOCC3)ccc2N2CCCCC2)no1 | -2.6 | 53.7* | -8.0 | -7.3 | 3.1 | -10.8 | 9.4
Cc1ccccc1NC(=O)NCCCN1CCCC1 | 8.8 | 0.1 | -5.2 | -19.4 | -0.8 | -3.0 | /
Cn1c2ccccc2c(=O)c2ccc(NCc3ccc4c(c3)OCO4)cc21 | / | 17.2* | / | / | / | / | 3.0
Cc1ccc2c(c1)c1c(n2CC(O)CN2CCCCCC2)CCCC1 (configuration not stated) | -2.4 | 4.2 | 5.3 | / | -8.1 | 5.8 | /
CCOC(=O)C1=C(CSc2nc(CC)c(C)cc2C#N)OC(N)=C(C#N)C1c1ccc(OC)cc1 (configuration not stated) | -39.9 | -28.2 | -2.3 | -55.9 | 10.7 | -36.3 | /
COCCCN1C(=O)C(CC(=O)NCCCN(C)C)CC(C(=O)N2CCOCC2)=C1C (configuration not stated) | / | -9.6 | / | / | / | / | /
CSCCC(NC(=O)COc1ccccc1)C(=O)N1CCN(c2ccccc2O)CC1 (configuration not stated) | 7.0 | 71.0* | 3.2 | / | -2.9 | -4.0 | -6.7
O=C(Cc1cccs1)NCCn1ccc2ccccc21 | -5.9 | 18.7* | -4.7 | -3.8 | 2.6 | 2.2 | -4.6
O=C(Cc1ccc(Br)cc1)N1CCN(c2ccccc2O)CC1 | 8.0 | 24.4* | 3.2 | 2.6 | 0.5 | -2.7 | 2.9
C=CCN1C(=O)C2(OCCCO2)c2ccccc21 | 1.4 | 2.1 | 2.8 | / | 0.5 | -2.0 | /
O=C1Cc2cc(S(=O)(=O)N3CCN(c4cccc(Cl)c4)CC3)ccc2N1 | -5.5 | 52.3* | -22.0 | / | 2.7 | -24.8 | -6.1
Cc1ccc(-n2nc3c(=O)n(CC(=O)NCCc4ccco4)nc(C)c3c2C)cc1 | 3.7 | 35.7* | 5.6 | / | -3.4 | 1.8 | -2.5
CCN1CCN(C(=O)Cn2nc(C)c3sc4ccccc4c3c2=O)CC1 | -5.4 | 21.0* | 2.7 | / | 1.1 | -0.2 | 0.9
COc1ccc2nc(N3CCC(C)CC3)c(C#N)cc2c1 | 21.1 | 15.1* | 26.9 | 49.6 | -9.4 | 24.5 | 23.1*
Cc1cc2cc(CNC(=S)Nc3ccc(OC(F)(F)F)cc3)ccc2n1C | 7.9 | 19.1* | 8.2 | -0.3 | -2.9 | 12.4 | 19.1*
COC(=O)c1ccccc1Oc1ccc(NC(=O)C(C)(C)CCl)cc1 | -7.4 | 0.5 | 2.9 | 6.7 | 2.3 | 2.6 | /
O=c1[nH]cnc2sc3c(c12)CCN(Cc1ccccc1)C3 | 9.6 | 25.0* | 32.8* | -1.0 | 11.0 | 35.3 | 10.7
CCCCN1CC(N2CCN(Cc3ccccc3)CC2)CS1(=O)=O (configuration not stated) | / | 1.9 | / | / | / | / | /
Nc1[nH]c(=O)[nH]c(=O)c1N=Cc1ccccc1 | / | 90.0* | / | / | / | / | 53.1*
O=C(CN1CCSC1=O)N1CCN(S(=O)(=O)c2ccc(Cl)cc2)CC1 | 3.2 | -1.8 | 2.5 | / | / | 4.5 | /
O=C(CSc1ccc2c(c1)OCCO2)N1CCN(c2ccccc2O)CC1 | / | 20.2* | / | / | / | / | -3.5
SMILES | GLD-1 RNA inh | eLon inh | Bcl-xL primary | EBV gp42 block | MEX-5 binding | MCL1-BIM inh | eLon confirm
Cc1cc(N2CCN(C(=O)c3ccco3)CC2)c2ccccc2n1 | 3.5 | -7.4 | -1.4 | -7.6 | 0.4 | 2.9 | /
Cc1ccc(C(C)NC(=O)c2ccncc2)c(C)c1 (configuration not stated) | 3.4 | -3.3 | 1.4 | / | -2.1 | 6.0 | /
O=C1C(=O)C(Cl)=C(Cl)C(Cl)=C1Cl | / | 40.3* | / | / | / | / | 50.7*
COCCn1cnnc1SCC(=O)Nc1sc2c(c1C#N)CCC2 | -4.6 | -21.2 | 2.3 | / | / | 16.3 | /
Cc1ccccc1N=Cc1c(O)n(-c2nccs2)c(=O)c2ccccc12 | 1.7 | 1.4 | 8.0 | 2.3 | -16.3 | 9.7 | /
O=C(c1ccccc1NS(=O)(=O)c1ccccc1)N1CCCCCC1 | 1.4 | -9.1 | 0.2 | / | 3.2 | -4.4 | /
O=C(CNS(=O)(=O)c1ccc(Br)s1)N1CCN(c2ccc(F)cc2)CC1 | 2.5 | 8.3 | 0.6 | / | -0.2 | 10.5 | /
Cc1ccc(NC(=S)NCc2ccc(Cl)cc2)c(C)c1 | 0.4 | 17.2* | 3.0 | / | 5.9 | 13.3 | -47.2
CN(C(=O)CSc1ncnc2sc3c(c12)CCCC3)C1CCS(=O)(=O)C1 (configuration not stated) | -4.4 | -4.8 | / | / | / | / | /
COCCNC(=O)C1Nc2ccc(C(F)(F)F)cc2C2C=CCC12 (configuration not stated) | 1.7 | -2.1 | 0.9 | / | 0.1 | 2.8 | /
COc1cc(NCCCC(C)N)c2ncccc2c1 (configuration not stated) | / | 44.0* | / | -20.6 | -25.8* | / | 3.6
O=C(CS(=O)(=O)c1cn(Cc2ccc(Cl)cc2)c2ccccc12)N1CCCCC1 | 7.0 | 17.5* | 30.2* | -10.1 | -0.1 | 25.4 | 5.2
NS(=O)(=O)c1ccc(N/N=C/c2ccc(O)c(O)c2O)c([N+](=O)[O-])c1 | / | 21.1* | / | 96.8* | / | / | 37.8*
CCC/C(C#Cc1cc(OC)cc(OC)c1)=C1/c2ccccc2C(=O)N1c1ccccc1 | 2.1 | 7.1 | / | / | / | / | /
O=C(NCCOC(=O)c1ccc(Cl)cc1)c1cccnc1 | 6.0 | 15.7* | 1.2 | -6.7 | 0.8 | 2.3 | -9.4
Cc1[nH]c(C)c(S(=O)(=O)NCc2ccc(N(C)C)cc2)c1C(=O)N1CCCC1 | 0.2 | 1.0 | -0.9 | / | -0.7 | 7.3 | /
CN1OC[C@@H]2CN(S(=O)(=O)c3cccc(C(F)(F)F)c3)[C@H](c3ccc(N4CCCCC4)cc3)C[C@@H]21 | / | -12.1 | / | / | / | / | /
Cc1ccc(C(C)C)c(OCC(=O)NN=C2CCCC(=O)C2)c1 | 5.1 | 42.9* | / | / | / | / | -29.0
C[C@H]1CN([C@@H](C)CO)C(=O)CCCn2nncc2CO[C@H]1CN(C)C(=O)NC1CCCCC1 | / | 12.6* | / | / | / | / | -2.6
CCOC(=O)c1cc2c(ccn2C)n1CC(=O)N1CCCC(C)C1 (configuration not stated) | 4.2 | 3.2 | 10.9 | 1.4 | 0.7 | 10.8 | /
Cc1ccccc1OCC(=O)OCC(=O)Nc1ccc(Cl)cn1 | 3.7 | -4.5 | 9.7 | / | / | 15.8 | /
CCOC(=O)c1cc2c(ccn2C)n1CC(=O)N1CCC(Cc2ccccc2)CC1 | 27.1 | 20.3* | 7.8 | 7.9 | 1.8 | 1.7 | 9.5
